Source: PubChem BioAssay (National Center for Advancing Translational Sciences (NCATS))
Six1-Eya2 inh = Six1/Eya2 interaction inhibition; Q15475+O00167; AlphaScreen GST-Six1/His-Eya2 binding, biochemical; active compounds read low; activity change, % (test concentration not listed); actives 0.56% (n = 360,000); AID 651725
Target sequence (O00167 whole entry, looked up): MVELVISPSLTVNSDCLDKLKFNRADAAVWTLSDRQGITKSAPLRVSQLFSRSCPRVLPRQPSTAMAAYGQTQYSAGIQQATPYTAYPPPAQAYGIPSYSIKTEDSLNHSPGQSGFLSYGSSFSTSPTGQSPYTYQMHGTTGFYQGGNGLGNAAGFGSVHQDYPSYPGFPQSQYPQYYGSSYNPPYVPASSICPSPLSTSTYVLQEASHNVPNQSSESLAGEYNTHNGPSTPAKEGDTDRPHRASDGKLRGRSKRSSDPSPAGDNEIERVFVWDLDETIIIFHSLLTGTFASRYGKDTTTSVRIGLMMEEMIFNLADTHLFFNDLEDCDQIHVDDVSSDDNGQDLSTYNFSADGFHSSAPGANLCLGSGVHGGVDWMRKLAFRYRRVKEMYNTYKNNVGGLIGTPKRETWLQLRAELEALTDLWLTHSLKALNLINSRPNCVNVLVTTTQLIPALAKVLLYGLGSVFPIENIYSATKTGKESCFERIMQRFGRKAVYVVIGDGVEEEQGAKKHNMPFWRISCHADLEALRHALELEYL
Target sequence (Q15475 whole entry, looked up): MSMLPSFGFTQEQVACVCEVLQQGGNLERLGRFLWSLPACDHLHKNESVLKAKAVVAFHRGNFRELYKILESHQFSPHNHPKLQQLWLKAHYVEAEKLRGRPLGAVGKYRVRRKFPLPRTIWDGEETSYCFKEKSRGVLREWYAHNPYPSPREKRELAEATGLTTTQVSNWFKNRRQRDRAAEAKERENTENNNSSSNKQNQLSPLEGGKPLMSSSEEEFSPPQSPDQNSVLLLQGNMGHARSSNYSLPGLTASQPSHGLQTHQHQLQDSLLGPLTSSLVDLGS
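Compounds are tested against tagged Six1 and Eya2 proteins bridged by glutathione donor and nickel acceptor beads; after a one-hour incubation at 37 °C without light, AlphaScreen emission is recorded.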
CtBP-E1A inh = blocks the CtBP interaction with E1A; AlphaScreen GST-E1A/His-CtBP binding, 1536-well; active compounds read low; activity change, % (concentration not given with the values); actives 0.49% (n = 340,000); AID 651724
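Protein mix (5X: 125 nM each GST-E1A, His-CtBP) was incubated with pinned compound 2 h at 37 deg C in dark, in 50 mM Tris pH 8.0 buffer with 300 mM NaCl. Glutathione donor and nickel acceptor beads followed; AlphaScreen signal read after 1 h.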
KCNH2 WT inh = blocks the wildtype human KCNH2 potassium channel. U2OS, BacMam KCNH2, thallium flux FluxOr; active compounds read low. activity change, % at 1.84 µM. actives 0.37% (n = 340,000). AID 720551. Q12809;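 active = maximum activity change below -70%; inconclusive = maximum activity change between -70% and -50%; inactive = maximum activity change above -50%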
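U2OS cells were transduced with wild-type KCNH2 virus (2.03 x 10^8 / mL) for 4 h at room temperature, then cultured overnight at 37 C. Thallium flux was read with FluxOr dye. Rate constants were normalized to DMSO controls.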
KCNH2 3.1 block = KCNH2 3.1 (human) potassium channel inhibition; U2OS KCNH2 3.1, thallium flux FluxOr; active compounds read low; activity change, % (tested at about 1.8 µM); actives 0.95% (n = 340,000); AID 720553;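 active = maximum activity change below -70%; inconclusive = maximum activity change from -70% to -50%; inactive = maximum activity change above -50%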;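 note: thallium influx rate constant from kinetic fluorescence after stimulation buffer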
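Measured as rate of thallium-driven FluxOr signal in transduced U2OS cells carrying the 3.1 channel, read kinetically for 2 min upon stimulation; values are rate constants scaled to DMSO control wells.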
JMJD2E inh = blocks human JMJD2E demethylase activity; B2RXH2; Potency, µM (doses to about 57.1 µM), without a hit: at the highest dose activity change, negative = inhibition, most hits filed as inhibitors; AID 2147; actives 1.6% (n = 230,000); JMJD2E catalytic domain, FDH-coupled NADH fluorescence (FDH is formaldehyde dehydrogenase);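 note: potency is the fitted concentration of half-maximal effect; 0% = wells with enzyme and -100% = buffer wells without enzyme; nearly all actives have a fitted effect of over 50% in size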
The depositor's hits bear a star; u = inconclusive; x = not tested or not shown; ! = not active in a repeat. The list is not random: actives were taken first. Their share in the collection is about 2%. Cut-off read from the data, not from the text of the source, unless noted: active = activity change below about -65%; inconclusive = mostly about -30% to -63%; inactive = weaker than that. Unless noted, % is set by controls: 0 for no effect and ±100 for the full control effect.

SMILES	Six1-Eya2 inh	CtBP-E1A inh	KCNH2 WT inh	KCNH2 3.1 block	JMJD2E inh
O=C1C(Cl)=C(NC2CCc3ccccc32)C(=O)c2ncccc21 (stereo not given)	x	x	x	x	5µM*
CNCc1c(OCc2ccc(F)cc2)ccc2ccccc12	-5	-1	10	8	3%
CCc1cnc(Nc2nc(C(N)Cc3ccc(Cl)cc3)cs2)nc1 (stereo not given)	-23	-23	x	x	x
O=C1CSC(=S)N1N=Cc1c(O)ccc2ccccc12	-88*	-89*	2	-14	x
Nc1nonc1OCCN1CCN(c2ccc([N+](=O)[O-])c3cccnc23)CC1	-1	-5	2	-30	-3%
CO/N=C/c1ccc(N2CCN(C(=O)c3ccc(C)cc3)CC2)c([N+](=O)[O-])c1	u	u	-10	-98*	-2%
COc1cc(-c2cc(=O)c3c(O)c(OC)c(OC)c(O)c3o2)ccc1O	u	-20	-3	10	20µM*
O=C(Cc1ccccc1)N/N=C/c1cc(Br)cc(Cl)c1O	u	u	3	7	6.3µM*
CCN(CC)S(=O)(=O)c1cccc(C(=O)N[C@H](C(=O)O)C(C)C)c1	3	6	-170*	-3	10%
O=C(CN1CCN(CCC(=O)Nc2ccccc2F)CC1)Nc1ccc(Cl)cc1	1	21	-102*	-108*	1%
CC(=O)NC(c1ccccc1)c1cc([N+](=O)[O-])c2cccnc2c1O (stereo not given)	-94*	-91*	-3	-1	16µM*
CC(CN1CCN(CCOCCO)CC1)CN1c2ccccc2Sc2ccc(Cl)cc21 (stereo not given)	-25	9	0	-102*	x
Oc1c(N=Nc2ccccn2)ccc2ccccc12	-97*	-95*	19	13	u
O=C(CN1CCN(Cc2ccccc2)CC1)Nc1ccc(Br)cc1	2	x	-33	-84*	x
CCOc1ccc(NC(=O)N(CCN(C)C)C(C)c2cccnc2)cc1 (stereo not given)	6	0	7	6	-14%
CN1CCN(c2ccccc2NC(=O)c2cc(Br)ccc2Cl)CC1	-1	-16	-23	-87*	3%
Cc1c(NC2=CC(=O)CC(C)(C)C2)ccc([N+](=O)[O-])c1C	6	-8	1	-104*	5%
C/C(=N/Nc1ccccc1[N+](=O)[O-])c1ccc([N+](=O)[O-])cc1	-6	x	1	9	x
COc1ccccc1NC(=O)Cn1cc(C#N)c2ccccc21	-1	4	-254*	5	5%
Cc1ccc(C)c(NC(=S)N(C)CCc2ccccn2)c1	-5	1	-4	-1	-9%
O=C(O)CNC(=O)CC1S/C(=N/N=C2/NC(=O)CS2)NC1=O (stereo not given)	-67*	u	-4	1	34%
O=C(COc1ccc(-n2cnnn2)cc1)NCCc1ccc(F)cc1	8	4	-3	13	-5%
COc1cc(OC)c2c(-c3ccccc3)cc(=O)oc2c1C(CCN1CCN(c2ccccc2)CC1)c1ccc(N(C)C)cc1 (stereo not given)	u	u	x	x	-2%
COc1ccc(CSC(=N)N)cc1[N+](=O)[O-]	-4	5	15	-20	-2%
O=c1nc(-c2ccccc2Cl)c2cc(F)ccc2[nH]1	2	x	0	-79*	x
SMILES	Six1-Eya2 inh	CtBP-E1A inh	KCNH2 WT inh	KCNH2 3.1 block	JMJD2E inh
CCOCCCN(C)C1CCN(C(=O)c2oc3ccccc3c2NC(=O)COc2ccc(F)cc2)CC1	-3	-3	-42	-100*	x
CCCNc1nc(=S)n(-c2ccccc2)c(C)c1C(C)=O	-2	11	1	9	-4%
COc1ccccc1NC(=O)C1=C(C)NC2=C(C(=O)CC(c3ccc(OC)c(OC)c3)C2)C1c1coc2ccccc2c1=O (stereo not given)	-78*	-20	25	-6	-6%
Cc1cc(-c2cc(-c3ccc(Cl)cc3)on2)nc(NC2CCCC2)n1	15	-16	-5	-4	u
COc1cccc(/C=N/NC(=O)c2[nH]c(C)c(C(=O)N/N=C/c3cccc(OC)c3)c2C)c1	-68*	u	28	5	10%
Oc1c(C(Nc2ccccn2)c2cccnc2)cc(Cl)c2cccnc12 (stereo not given)	-90*	-89*	4	-4	u
c1ccc(-c2n[nH]c(-c3ccccn3)n2)nc1	-92*	-95*	-7	-7	8%
O=C(NC(=S)N(CCc1ccccc1)CCc1ccccc1)c1ccco1	0	8	-123*	14	13%
CCCCCCCCCCCC1=C(O)C(=O)C=C(O)C1=O	-21	-5	5	-2	20µM*!
CS(=O)(=O)c1ccc2nc(NC3(C(F)(F)F)N=C4SCCN4C3=O)sc2c1 (stereo not given)	16	44	-85*	4	2%
O=C(c1cc(-c2ccccn2)nc2ccccc12)N1CCN(c2ncccn2)CC1	4	x	x	-21	1%
CCC(=O)c1ccc(OCC(=O)Nc2ccc(S(=O)(=O)Nc3cc(C)nc(C)n3)cc2)cc1	1	-1	-2	9	x
COC(=O)C(CC(C)C)NC(=O)/C=C/c1ccc(Cl)cc1 (stereo not given)	-7	19	0	-9	0%
CC(=O)CN1Cc2ccccc2/C1=N\C(=O)Nc1ccccc1	6	2	0	-78*	-8%
O=C(CN1CCN(c2ccc(Cl)cc2)CC1)NCc1ccccc1	0	3	24	x	0%
CN(C)c1cc2c(c(N(C)C)c1)C(=O)c1ccccc1C2=O	-81*	-81*	7	3	-2%
CC(=O)c1coc2ccc(OCCN3CCCCC3)cc12	-5	-9	-4	-10	3%
O=C(CCC(=O)Nc1cc(C(F)(F)F)ccc1Cl)N/N=C\c1cc([N+](=O)[O-])ccc1O	-30	-67*	8	13	x
c1ccc(-c2cc3nc(NCc4cccs4)ccn3n2)cc1	6	4	x	x	x
COc1cccc(/C=C/C(=O)OCC(=O)c2ccc3c(c2)NC(=O)CO3)c1	-2	u	9	-4	x
CCCOc1ccc(Br)cc1/C=N/NC(=O)c1cc(OC)c(OC)c(OC)c1	-1	-13	2	2	-23%
CCc1cc2c(=O)[nH]c(N3CCCC3)nc2s1	7	-14	4	-5	u
CSc1ccc(CN(C)C(=O)c2cccc(S(=O)(=O)N3CCN(Cc4ccccc4)CC3)c2)cc1	-21	-9	-122*	-7	x
COc1ccc(N2CCN(C(=O)Cc3coc4cc(C)ccc34)CC2)cc1	-14	-7	-3	8	-16%
CC(=O)C(=Nc1ccccc1Cl)NNc1ccc(Cl)cc1	-73*	u	-8	-25	-2%
Cn1c(N)c(C(=O)c2cc(-c3ccccn3)nc3ccccc23)c(=O)[nH]c1=O	-4	-8	-101*	0	5%
c1ccc(-c2n[nH]c(-c3ccccn3)n2)cc1	-91*	-92*	3	28	-5%
CCCc1[nH]nc2c1C(c1ccccc1OC)C(C#N)=C(N)O2 (stereo not given)	-1	-2	12	14	-2%
O=C(/C=C/c1ccoc1)c1ccccc1O	-7	10	-20	7	-29%
